# In PubChem BioAssay (NCI):
# The panel holds about 83,000 compounds, 20% with a hit somewhere; the sample as a whole holds those more often.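 Compound tested at a single concentration for 48 hours in 96-well plates; a percent growth value below 10 was scored as active.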 Unmarked numbers belong to inactive results. Calls of active or inactive are those of the source.
# Key:
# Assay in all cases: NCI-60 one-dose screen, 48 h (100 = growth as untreated, 0 = no growth, -100 = all killed)
# Conditions in all cases: 10 µM unless noted
# HCT-15 colon = test system: HCT-15 colon
# HT29 colon = test system: HT29 colon
# SNB-75 CNS = test system: SNB-75 CNS
# SNB-19 CNS = test system: SNB-19 CNS
# U251 CNS = test system: U251 CNS
# PC-3 prostate = test system: PC-3 prostate
# SK-MEL-5 melanoma = test system: SK-MEL-5 melanoma
# UACC-62 melanoma = test system: UACC-62 melanoma
# LOX IMVI melanoma = test system: LOX IMVI melanoma
# SK-MEL-28 melanoma = test system: SK-MEL-28 melanoma
Structure (SMILES),growth (HCT-15 colon),growth (HT29 colon),growth (SNB-75 CNS),growth (SNB-19 CNS),growth (U251 CNS),growth (PC-3 prostate),growth (SK-MEL-5 melanoma),growth (UACC-62 melanoma),growth (LOX IMVI melanoma),growth (SK-MEL-28 melanoma)
CC(C)N1C(=O)/C(=C2\SC(=S)N(C(C)C)C2=O)SC1=S,98.5%,96.8%,62.3%,92.6%,90.8%,89.3%,97.9%,91.7%,90%,97.8%
CCCCCC(=O)Oc1ccc(/C(=C(\C)c2ccccc2)c2ccc(OCCN3CCCCC3)cc2)cc1,58.5%,8.87% (active),92%,89.6%,71.7%,72.2%,83.9%,91%,84%,71.4%
O=C1c2ccc3c4c(ccc(c24)C(=O)N1CCCNCc1ccccc1Cl)C(=O)N(CCCNCc1ccccc1Cl)C3=O,-46% (active),-42.5% (active),-97.9% (active),-76.9% (active),-52.8% (active),-37.7% (active),-96.6% (active),-59.5% (active),-53.7% (active),-92.2% (active)
O=C(NO)c1ccc(-n2nc(-c3ccccc3)c3ccccc32)cc1,18.5%,41.7%,12.1%,47.4%,34.4%,46.7%,57.6%,34.5%,24.8%,72.5%
Nc1c(C(=O)Nc2cccc3cnccc23)sc2nc3c(cc12)C(=O)CCC3,70.9%,79.9%,88.5%,66.6%,95.7%,75.9%,47.6%,43.1%,91.6%,85.1%
COc1cc(NCCCCCNC(C)(C)C)c2ncccc2c1,91.2%,85.9%,53.2%,91.7%,100%,76.4%,100%,89.6%,93.7%,107%
CCN(CC)CCn1c(=O)c2cc(OC)c(OC)cc2c2ccc3cc4c(cc3c21)OCO4,54.7%,17.1%,47.9%,27.1%,22.7%,48%,36.1%,16.8%,-42.2% (active),53.4%
Cc1cc(Cl)nc(N(CCNc2ccnc3cc(Cl)ccc23)Cc2ccccn2)n1,48.7%,24.7%,78.6%,62.5%,26.8%,56.9%,41.3%,66.3%,58.4%,62.1%
NS(=O)(=O)c1ccc(CCn2c(SCC(=O)c3ccc(Cl)cc3)nc3ccccc3c2=O)cc1,98.2%,102%,90.2%,102%,109%,98.2%,104%,98.9%,96.8%,113%
CN(C)c1ccc(Nc2c3ccccc3nc3cc(NC(=O)CCN4CCCC4)ccc23)cc1,-18.4% (active),1.99% (active),-0.0133% (active),-7.13% (active),-48.6% (active),-25.4% (active),0.523% (active),15.5%,-74.8% (active),-34.7% (active)
O=C(Nc1ccc(-c2ccc3c(c2)NC(=O)/C3=C\c2ccc[nH]2)cc1)NC1CC1,88.3%,88%,89.8%,92.6%,75%,99.4%,94%,97.7%,89.3%,111%
C=C1C(=O)O[C@H]2[C@H]1CC/C(COC(=O)NCc1c[nH]c3ccc(Br)cc13)=C\CC[C@@]1(C)O[C@@H]21,-70.2% (active),-76.6% (active),-5.16% (active),40.2%,3.96% (active),15.4%,-27.1% (active),-63% (active),-82% (active),-33.5% (active)
CC(C)N1C(=O)S/C(=C2/SC(=O)N(C(C)C)C2=O)C1=O,95.9%,102%,64.8%,93.3%,96.3%,98.2%,93.9%,91.6%,91.9%,105%
